Source: PubChem BioAssay AID686979 (National Center for Advancing Translational Sciences (NCATS), 2013)
In all, about 420,000 compounds went through this assay and about 50,000 (12%) were called active. Roughly 26% stayed inconclusive and do not appear here. Calls follow the shape of the dose curve; as a rule, active = well fitted inhibition curve with a large enough effect; inconclusive = small, poorly fitted or top-dose-only effect; inactive = flat fitted curve, though single readings scatter. The full list was thinned out, with actives kept by preference.

Assay: qHTS for Inhibitors of human tyrosyl-DNA phosphodiesterase 1 (TDP1): qHTS in cells in presence of CPT; also: nearly all actives have a fitted effect of over 55% in size
Details: chicken DT40 Tdp1-/-;hTDP1 cells + 20 nM CPT, ATP luminescence, 48 h; series mostly up to 46.2 µM; activity change, negative = growth inhibition: at the top concentration
Method in brief: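 Cell growth measured by CellTiter-Glo luminescence after a minimum 48 h, 37 C compound exposure with 20 nM CPT in Tdp1-knockout DT40 cells stably expressing hTDP1, seeded 400/well; qHTS titration format.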
% is scaled to controls: 0 for no effect and ±100 for the full control effect; potency is read from the fitted curve at half-maximal effect.

Row | Compound | activity change, negative = growth inhibition | Potency
1 | CCc1nc2ccc(C(=O)N3CCC(O)(Cc4ccccc4)CC3)cn2c1N(C)C(=O)Cc1ccccc1 | -29.7% (inactive) | 
2 | O=C(c1ccc(N2CCCC2=O)cc1)N1CCN(c2ccc(C(F)(F)F)cc2[N+](=O)[O-])CC1 |  | 3.66 µM (active)
3 | CC(=O)c1ccccc1NC(=O)C1CC(=O)N(c2ccc3c(c2)OCCO3)C1 (stereo not drawn) | 0.743% (inactive) | 
4 | C=CCC(NC(=O)Cc1ccccc1)C(=O)NCCC (stereo not drawn) | -4.46% (inactive) | 
5 | CC(C)c1ccc(NS(=O)(=O)c2cn(C)c(=O)n(C)c2=O)cc1 | -8.08% (inactive) | 
6 | C[C@H](CO)N1C[C@H](C)[C@@H](CN(C)C(=O)C2CCCCC2)OCc2cnnn2CCCC1=O | -22.6% (inactive) | 
7 | COc1ccc(N=C2C=CC(=O)O2)cc1 |  | 5.17 µM (active)
8 | O=Cc1c(N2CCN(c3cccc(Cl)c3)CC2)nc2ccccn2c1=O | -27.9% (inactive) | 
9 | Cc1cc(C)n(CCNCc2c(C(=O)N3C[C@@H](C)O[C@@H](C)C3)nc3ccc(Cl)cn23)n1 | 7.87% (inactive) | 
10 | CSc1ncnc2c1ncn2CC(=O)C1CCC2C3CCC4=CC(=O)CCC4(C)C3CCC12C (stereo not drawn) |  | 5.8 µM (active)
11 | O=C(COc1ccccc1)N1CCc2ccccc2C1 | -6.77% (inactive) | 
12 | Cc1nc2c(OCc3ccc(Cl)cc3Cl)cccn2c1N(C)CC1CC1 |  | 16.4 µM (active)
13 | CCOc1ccc(C(=O)Nc2ccc(S(=O)(=O)NCC3CCCO3)cc2)cc1OCC (stereo not drawn) | -12.9% (inactive) | 
14 | CCN1C(=O)[C@H]2[C@@H](c3ccc(C)cc3)N3C(=O)N(c4cccc(Br)c4)C(=O)[C@@]3(CC)[C@H]2C1=O | -17.6% (inactive) | 
15 | Cc1cc(C(=O)N/N=C/c2ccccc2[N+](=O)[O-])c(C)o1 | -1.02% (inactive) | 
16 | Cc1ccc(C)c(N2CCN(C(=O)CCc3c(C)nc4c(c3C)c(=O)n(C)c(=O)n4C)CC2)c1 | -1.63% (inactive) | 
17 | O=S(=O)([N-]c1nc2ccccc2nc1-[n+]1ccc(Cc2ccccc2)cc1)c1ccc(Br)s1 |  | 14.6 µM (active)
18 | CCOc1cccc(-c2nnc(SCC(=O)NC3CC3)n2C)c1 | -19.7% (inactive) | 
19 | CCOC(=O)C1CCCN(C(=O)c2cncc(Br)c2)C1 (stereo not drawn) | -10.2% (inactive) | 
20 | CCNCc1cc2cc(C)ccc2[nH]c1=O |  | 18.4 µM (active)
21 | COc1cc(C2CC(=O)c3cnc(NC(C)=O)nc3C2)cc(OC)c1OC (stereo not drawn) | -14.6% (inactive) | 
22 | COc1ccc(CC(N)c2csc(NC(=O)Nc3ccc(C(C)C)cc3)n2)cc1 (stereo not drawn) |  | 6.51 µM (active)
23 | COc1ccc2c(c1)CCCO[C@]21O[C@H](CCO)C[C@H](O)[C@H]1O | -1.84% (inactive) | 
24 | COc1ccccc1C(=O)NCC(=O)OCC(=O)Nc1nnc(-c2ccccc2)o1 | -2.33% (inactive) | 
25 | COC(=O)[C@H](Cc1ccccc1)NC(=O)Nc1ccc(OC)cc1 | -1.58% (inactive) | 
26 | CC(=O)Oc1ccc2c(c1)C(=O)c1ccccc1C2=O | -4.67% (inactive) | 
27 | CNC(=S)NNC(=O)c1cccn(Cc2ccccc2)c1=O | -4.14% (inactive) | 

Row | Compound | activity change, negative = growth inhibition | Potency
28 | O=C(CSc1nnc(-c2ccco2)n1Cc1ccccc1)NC(=O)NCc1ccco1 | -15.2% (inactive) | 
29 | Oc1ccc(Cl)c2c1CCC2 | -11.1% (inactive) | 
30 | OC(c1ccc(Cl)c(F)c1)c1ncc(-c2ccccc2Cl)[nH]1 (stereo not drawn) | -20.4% (inactive) | 
31 | Cc1cccc(C)c1NC(=O)C1CCCN1C(=O)OC(C)(C)C (stereo not drawn) |  | 11.6 µM (active)
32 | O=C(CN1CCN(S(=O)(=O)c2ccc(Cl)s2)CC1)NCc1ccc(Cl)cc1 | -21% (inactive) | 
33 | Cc1ccc(S(=O)(=O)N(Cc2cccc([N+](=O)[O-])c2)C(=O)N2CCN(C)CC2)cc1 | -7.27% (inactive) | 
34 | O=S(=O)(/N=C(/Nc1ccccc1)c1ccccc1)c1cccs1 | -15.8% (inactive) | 
35 | O=C(CC(NC(=O)c1ccccc1)c1ccccc1)Nc1ccc(F)c(F)c1 (stereo not drawn) | -26.2% (inactive) | 
36 | CCOc1cccc(C(=O)Nc2cnn(Cc3ccccc3)c2)c1 | -15.9% (inactive) | 
37 | O=c1ccc2cc(S(=O)(=O)NCCCc3ccccc3)ccc2[nH]1 | -0.674% (inactive) | 
38 | COCCN1C2=C(COC(C)(C)C2)C(=S)NC1c1ccccc1 (stereo not drawn) | -3.12% (inactive) | 
39 | COc1ccc(N(C(=O)CNC(=O)c2ccco2)C(C(=O)NCC2CCCO2)c2ccccc2)cc1Cl (stereo not drawn) | 11.1% (inactive) | 
40 | COc1ccc(C(CNC(=O)c2ccc(OCc3cscn3)cc2)N2CCCC2)cc1 (stereo not drawn) | -10.8% (inactive) | 
41 | COc1ccc(Nc2cc(=O)oc3ccccc23)cc1 |  | 2.91 µM (active)
42 | CCCc1cc(=O)[nH]c(SCC(=O)Nc2ccc(S(=O)(=O)N3CCCC3)cc2)n1 | 8.44% (inactive) | 
43 | Cc1occc1C(=O)Nc1nnc(-c2ccncc2)s1 | 10.3% (inactive) | 
44 | CCN(CC)C(=O)[C@H]1CC(CC(=O)NCc2ccco2)C(=O)N2CCc3c([nH]c4ccccc34)[C@]12C (stereo partly drawn) | -24.8% (inactive) | 
45 | Cc1ccc2[nH]c(=O)c(CN(C)S(=O)(=O)c3cccc4nonc34)cc2c1 | 0.922% (inactive) | 
46 | O=C(CSc1ncnc2c1oc1ccccc12)NC1CCCC1 | -20.3% (inactive) | 
47 | C/C=C(\C)C(=O)OC1C(OC(=O)C2(C)OC2C)c2cc3ccc(=O)oc3cc2OC1(C)C (stereo not drawn) | 14.7% [at 9.04 µM] (inactive) | 
48 | Cc1ccc(S(=O)(=O)NCC(=O)OCC(=O)N2CCc3ccccc32)cc1 | -5.65% (inactive) | 
49 | COc1cccc(CNC(=O)c2cc(=O)[nH]c3ccc(S(=O)(=O)N4CCCCC4)cc23)c1 | -21.3% (inactive) | 
50 | Cc1cnc(C(=O)OCC(=O)Nc2ccc(Cl)cc2Cl)cn1 | -3.16% (inactive) | 
51 | COc1cccc(C(=O)NC2(C(F)(F)F)C(=O)Nc3c2c(=O)[nH]c(=O)n3-c2ccc(C)cc2)c1 (stereo not drawn) |  | 25.9 µM (active)
52 | Cc1ccc(NC(=O)c2oc(=O)c3ccccc3c2-c2ccccc2)c(C)c1 |  | 23.1 µM (active)
53 | Cc1ccc(S(=O)(=O)n2cnc3ccccc32)c(C)c1 | -14% (inactive) | 
